Test results as given in PubChem BioAssay AID1159580 (chemical genetic matrix, 2015).
Hit rate of the full screen: of about 5,500 compounds, about 2,000 (36%) were called active. Inconclusive results (about 18%) are left out. No stated cut-off is given here; in the data, active means normalized growth mostly below about 0.91 (no sharp cut-off); inconclusive means no clear call, values can overlap the other calls; inactive means mostly above about 0.92. Some of the results follow.

Test: chemical genetic growth profiling, strain panel (AID 1159580);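 further: tested at 20 µM; growth read once vehicle control cultures reached saturation at 30 °C; 1 = growth at the plate median or of vehicle wells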
Conditions: growth OD

Measured: normalized growth

CNC(=O)Oc1ccccc1OC(C)C
inactive: S. cerevisiae deletion strains, locus YJR043C, strain POL32, stronger effect = lower value 1.01 | S. cerevisiae deletion strains, locus YJR075W, strain HOC1, stronger effect = lower value 1.02 | S. cerevisiae deletion strains, locus YKL009W, strain mrt4, stronger effect = lower value 0.986 | S. cerevisiae deletion strains, locus YKL068W, stronger effect = lower value 0.991 | S. cerevisiae deletion strains, locus YKL085W, strain MDH1 (second series), stronger effect = lower value 0.982 | S. cerevisiae deletion strains, locus YKL085W, strain MDH1, stronger effect = lower value 0.982 | S. cerevisiae deletion strains, locus YKL160W, strain elf1, stronger effect = lower value 0.996 | S. cerevisiae deletion strains, locus YKL190W, strain CNB1, stronger effect = lower value 1.01 | S. cerevisiae deletion strains, locus YKR001C, strain vps1, stronger effect = lower value 0.99 | S. cerevisiae deletion strains, locus YKR026C, strain gcn3, stronger effect = lower value 0.993 | S. cerevisiae deletion strains, locus YKR091W, strain srl3, stronger effect = lower value 0.989 | S. cerevisiae deletion strains, locus YLL001W, strain dnm1, stronger effect = lower value 0.995 | S. cerevisiae deletion strains, locus YLL026W, stronger effect = lower value 0.986 | S. cerevisiae deletion strains, locus YLL041C, strain sdh2, stronger effect = lower value 0.994 | S. cerevisiae deletion strains, locus YLR027C, strain aat2, stronger effect = lower value 0.995 | S. cerevisiae deletion strains, locus YLR039C, strain RIC1, stronger effect = lower value 1.05 | S. cerevisiae deletion strains, locus YLR058C, strain SHM2, stronger effect = lower value 1.02 | S. cerevisiae deletion strains, locus YLR102C, strain apc9, stronger effect = lower value 0.988 | S. cerevisiae deletion strains, locus YLR221C, strain rsa3, stronger effect = lower value 0.986 | S. cerevisiae deletion strains, locus YLR258W, strain gsy2, stronger effect = lower value 0.984 | S. cerevisiae deletion strains, locus YLR262C, strain YPT6 (second series), stronger effect = lower value 1.01 | S. cerevisiae deletion strains, locus YLR262C, strain YPT6, stronger effect = lower value 1.06 | S. cerevisiae deletion strains, locus YLR268W, strain sec22, stronger effect = lower value 0.99 | S. cerevisiae deletion strains, locus YLR320W, strain mms22, stronger effect = lower value 0.987 | S. cerevisiae deletion strains, locus YLR330W, strain CHS5, stronger effect = lower value 1.02 | S. cerevisiae deletion strains, locus YLR342W, strain FKS1 (second series), stronger effect = lower value 1 | S. cerevisiae deletion strains, locus YLR342W, strain FKS1, stronger effect = lower value 0.99 | S. cerevisiae deletion strains, locus YLR357W, strain rsc2, stronger effect = lower value 0.953 | S. cerevisiae deletion strains, locus YLR370C, strain arc18, stronger effect = lower value 0.992 | S. cerevisiae deletion strains, locus YLR371W, strain rom2, stronger effect = lower value 0.987 | S. cerevisiae deletion strains, locus YLR384C, strain iki3, stronger effect = lower value 0.99 | S. cerevisiae deletion strains, locus YLR418C, strain cdc73, stronger effect = lower value 0.97 | S. cerevisiae deletion strains, locus YML016C, strain PPZ1, stronger effect = lower value 1.03 | S. cerevisiae deletion strains, locus YML032C, strain rad52, stronger effect = lower value 0.989 | S. cerevisiae deletion strains, locus YML120C, strain ndi1, stronger effect = lower value 0.986 | S. cerevisiae deletion strains, locus YML124C, strain tub3, stronger effect = lower value 0.991 | S. cerevisiae deletion strains, locus YMR058W, strain fet3, stronger effect = lower value 0.989 | S. cerevisiae deletion strains, locus YMR078C, strain ctf18, stronger effect = lower value 0.985 | S. cerevisiae deletion strains, locus YMR125W, strain sto1, stronger effect = lower value 0.957 | S. cerevisiae deletion strains, locus YMR129W, stronger effect = lower value 0.995 | S. cerevisiae deletion strains, locus YMR205C, strain PFK2, stronger effect = lower value 0.984 | S. cerevisiae deletion strains, locus YMR223W, strain ubp8, stronger effect = lower value 0.986 | S. cerevisiae deletion strains, locus YMR231W, strain pep5, stronger effect = lower value 0.988 | S. cerevisiae deletion strains, locus YMR263W, strain SAP30, stronger effect = lower value 1.03 | S. cerevisiae deletion strains, locus YMR307W, strain GAS1, stronger effect = lower value 0.988 | S. cerevisiae deletion strains, locus YNL067W, strain RPL9B, stronger effect = lower value 1.03 | S. cerevisiae deletion strains, locus YNL071W, strain lat1, stronger effect = lower value 1 | S. cerevisiae deletion strains, locus YNL128W, strain TEP1, stronger effect = lower value 1.02 | S. cerevisiae deletion strains, locus YNL153C, strain GIM3, stronger effect = lower value 1.02 | S. cerevisiae deletion strains, locus YNL209W, strain ssb2, stronger effect = lower value 0.994 | S. cerevisiae deletion strains, locus YNL233W, strain BNI4, stronger effect = lower value 0.982 | S. cerevisiae deletion strains, locus YNL248C, strain rpa49, stronger effect = lower value 0.979 | S. cerevisiae deletion strains, locus YNL250W, strain rad50, stronger effect = lower value 0.979 | S. cerevisiae deletion strains, locus YNL271C, strain bni1, stronger effect = lower value 0.968 | S. cerevisiae deletion strains, locus YNL298W, strain CLA4, stronger effect = lower value 0.98 | S. cerevisiae deletion strains, locus YNL307C, strain MCK1, stronger effect = lower value 0.992 | S. cerevisiae deletion strains, locus YNL322C, strain KRE1 (second series), stronger effect = lower value 0.98 | S. cerevisiae deletion strains, locus YNL322C, strain KRE1, stronger effect = lower value 1.01 | S. cerevisiae deletion strains, locus YNR049C, strain mso1, stronger effect = lower value 0.989 | S. cerevisiae deletion strains, locus YNR052C, strain pop2, stronger effect = lower value 0.986 | S. cerevisiae deletion strains, locus YOL006C, strain TOP1, stronger effect = lower value 1.06 | S. cerevisiae deletion strains, locus YOL012C, strain htz1 0.953 | S. cerevisiae deletion strains, locus YOL147C, strain pex11, stronger effect = lower value 0.993 | S. cerevisiae deletion strains, locus YOR001W, strain rrp6, stronger effect = lower value 0.998 | S. cerevisiae deletion strains, locus YOR061W, strain CKA2, stronger effect = lower value 1.01 | S. cerevisiae deletion strains, locus YOR069W, strain VPS5, stronger effect = lower value 1.01 | S. cerevisiae deletion strains, locus YOR070C, strain gyp1, stronger effect = lower value 0.986 | S. cerevisiae deletion strains, locus YOR080W, strain dia2, stronger effect = lower value 0.963 | S. cerevisiae deletion strains, locus YOR083W, strain WHI5, stronger effect = lower value 0.995 | S. cerevisiae deletion strains, locus YOR106W, strain vam3, stronger effect = lower value 0.991 | S. cerevisiae deletion strains, locus YOR136W, strain idh2, stronger effect = lower value 0.992 | S. cerevisiae deletion strains, locus YOR144C, strain elg1, stronger effect = lower value 0.995 | S. cerevisiae deletion strains, locus YOR184W, strain ser1, stronger effect = lower value 0.991 | S. cerevisiae deletion strains, locus YOR265W, strain rbl2, stronger effect = lower value 0.985 | S. cerevisiae deletion strains, locus YOR270C, strain vph1, stronger effect = lower value 1 | S. cerevisiae deletion strains, locus YOR290C, strain snf2, stronger effect = lower value 1 | S. cerevisiae deletion strains, locus YOR316C, strain cot1, stronger effect = lower value 0.992 | S. cerevisiae deletion strains, locus YPL051W, strain arl3, stronger effect = lower value 0.995 | S. cerevisiae deletion strains, locus YPL055C, strain LGE1, stronger effect = lower value 1.03 | S. cerevisiae deletion strains, locus YPL078C, strain atp4, stronger effect = lower value 0.998 | S. cerevisiae deletion strains, locus YPL106C, strain sse1, stronger effect = lower value 0.98 | S. cerevisiae deletion strains, locus YPL240C, strain hsp82, stronger effect = lower value 1 | S. cerevisiae deletion strains, locus YPL241C, strain CIN2, stronger effect = lower value 1.01 | S. cerevisiae deletion strains, locus YPR119W, strain clb2, stronger effect = lower value 0.994 | S. cerevisiae deletion strains, locus YPR141C, strain kar3, stronger effect = lower value 0.978 | S. cerevisiae deletion strains, locus YPR163C, strain tif3, stronger effect = lower value 0.987 | S. cerevisiae deletion strains, locus YPR167C, strain met16, stronger effect = lower value 0.989 | S. cerevisiae deletion strains, strain wtn01, stronger effect = lower value 0.984 | S. cerevisiae strains, strain wild type, stronger effect = lower value 1.01
